From PubChem BioAssay
A selection: hits, their analogues and other compounds. The true share with any hit is near 0.58%.
Six1-Eya2 inh – blocks human Six1 binding to Eya2 | AlphaScreen GST-Six1/His-Eya2 binding, biochemical; stronger effect = lower value | activity change, % (concentration not given with the values) | actives 0.56% (n = 360,000) | AID 651725; in the data active = activity change below about -65%; inconclusive = mostly about -30% to -63%; also: % is scaled to controls: 0 for no effect and ±100 for the full control effect
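Homogeneous AlphaScreen proximity assay pairing GST-Six1 with His-tagged Eya2 (added as 5X mix: 250 nM and 500 nM) in 50 mM Tris pH 8.0, 300 mM NaCl, 1 mM TCEP. Glutathione donor and nickel acceptor beads; 1 h, 37 °C, dark.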
CtBP-E1A blk – CtBP/E1A binding inhibition. AlphaScreen GST-E1A/His-CtBP binding, 1536-well; stronger effect = lower value. activity change, % (test concentration not listed). actives 0.49% (n = 340,000). AID 651724; in the data active = activity change below about -65%; inconclusive = mostly about -30% to -63%; also: % is scaled to controls: 0 for no effect and ±100 for the full control effect
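AlphaScreen with 125 nM GST-E1A and 125 nM His-CtBP (5X stocks) in Tris pH 8.0, 300 mM NaCl, BSA, Tween 20, TCEP. Compounds preincubated 2 h at 37 deg C, then glutathione donor/nickel acceptor beads added for 1 h at 37 deg C in dark.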
Eya2 inh – Eya2 (human) phosphatase inhibition. O00167. recombinant Eya2, OMFP fluorescence dephosphorylation (OMFP is methylfluorescein phosphate). Potency, µM (titrated, usually from 76.9 µM), inactives show at the top dose activity, negative = inhibition, hits mostly inhibitors. actives 0.006% (n = 330,000); also: potency is read from the fitted curve at half-maximal effect; % is scaled to controls: 0 for no effect and ±100 for the full control effect
Target sequence (O00167 whole entry, looked up): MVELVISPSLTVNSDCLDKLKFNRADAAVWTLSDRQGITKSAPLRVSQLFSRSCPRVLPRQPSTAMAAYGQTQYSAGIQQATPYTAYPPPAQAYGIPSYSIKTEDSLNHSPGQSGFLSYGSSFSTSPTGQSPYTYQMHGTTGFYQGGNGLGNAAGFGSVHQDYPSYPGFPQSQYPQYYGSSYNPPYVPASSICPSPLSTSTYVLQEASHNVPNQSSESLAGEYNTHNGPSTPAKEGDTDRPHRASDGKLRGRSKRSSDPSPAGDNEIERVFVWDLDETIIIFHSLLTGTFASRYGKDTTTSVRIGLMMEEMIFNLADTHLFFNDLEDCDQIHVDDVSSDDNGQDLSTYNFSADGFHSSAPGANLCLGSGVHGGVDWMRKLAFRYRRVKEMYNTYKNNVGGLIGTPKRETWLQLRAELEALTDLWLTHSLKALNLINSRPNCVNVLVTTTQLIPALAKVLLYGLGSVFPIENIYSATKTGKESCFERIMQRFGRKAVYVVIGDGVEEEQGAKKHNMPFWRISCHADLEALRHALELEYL
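Eya2 (0.2 uM) preincubated 10 min at ambient with compound, then OMFP substrate added at 50 uM; 10 min reaction in 50 mM HEPES pH 7.5, 50 mM NaCl, 5 uM MgCl2, 0.05% BSA, 1 mM DTT. Fluorescence read at Ex 485/Em 525 nm.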
GRP78 ERSR act – ER stress response induction in glioma; Potency, µM, for inactives: at the top dose activation, hits mostly activators; actives 0.02% (n = 420,000); U87-MG GRP78 promoter luciferase reporter, 16 h; also: potency is read from the fitted curve at half-maximal effect; series mostly up to about 76 µM; % of control where 0% means no effect; nearly all actives have a fitted effect of over 35% in size
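Stably transfected U87-MG glioma cells carrying a GRP78-based luciferase sensor; 16 h compound incubation. Luminescence end-point read 10 min after Bright-Glo addition at room temperature.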
Numbers without * were called inactive; u = inconclusive; x = no result given. Unless noted, calls follow the shape of the dose curve; as a rule, active = well fitted curve in the direction sought with a large enough effect; inconclusive = small, poorly fitted or top-dose-only effect, or another doubt; inactive = no such curve, though single readings can be large; an effect the other way counts as inactive or inconclusive.

SMILES	Six1-Eya2 inh	CtBP-E1A blk	Eya2 inh	GRP78 ERSR act
CCN(CC)S(=O)(=O)c1ccc(NC(=O)COC(=O)CNS(=O)(=O)/C=C/c2ccccc2)cc1	-14	-81*	-18%	-7%
Cc1nc(C(F)(F)F)c(C(=O)N/N=C(\N)c2ccccn2)s1	-77*	-92*	12%	-2%
Cc1ccc(C)c(S(=O)(=O)N2CCN(Cc3ccc(O)c4ncccc34)CC2)c1	-79*	-86*	-10%	-5%
COc1ccc(C(=O)OC(C)CN2CCOCC2)cc1 (centres undefined)	5	x	-7%	4%
CN1C2CCC1CC(NC(=O)n1c(=O)[nH]c3ccccc31)C2 (centres undefined)	x	x	x	-5%
CCN1C(=O)/C(=C2\SC(=S)N(NC(=O)c3ccccc3O)C2=O)c2ccccc21	-90*	-97*	-3%	-1%
COc1cccc(/C=N/NC(=O)CSCC(=O)Nc2ccccc2)c1O	-70*	-85*	0%	0%
Cc1oc(-c2ccccc2NC(=O)C2CCC2)nc1CNC(=O)c1ccc2ccccc2c1	x	x	x	1%
Cc1cnc2ccccc2c1/C=C/c1ccc(N(C)C)cc1	x	x	x	-4%
COc1ccc(C(=O)Nc2nc3ccc(OC)cc3s2)cc1	u	-72*	3%	4%
O=C(N/N=C/c1ccccn1)c1ccc(Br)cc1	u	-65*	13%	9%
COc1ccc(-c2nn3c(-c4ccccn4)nnc3s2)cc1OC	-81*	-89*	0%	1%
O=C(NCc1ccccn1)C(=O)N/N=C/c1ccccc1O	-73*	u	5%	2%
COC(=O)[C@@H]1CCCN1C(=O)c1c(OC)cc(=O)n2c1CCN(Cc1ccc3nsnc3c1)CC2	x	x	x	-1%
CCC1(C2CCN(Cc3ccc(C)s3)CC2)NC(=O)N(CC2COc3ccccc3O2)C1=O (centres undefined)	x	x	x	-4%
CC(=O)NC(c1ccc(Cl)cc1Cl)c1ccc2cccnc2c1O (centres undefined)	-90*	-88*	-14%	-8%
CCC1CN(CCC(=O)N2CCCN(C(=O)c3ccco3)CC2)Cc2cc(OC)ccc2O1 (centres undefined)	x	x	x	-2%
Cc1ccc2c(c1)c1ccc3c(c1n2C)C(=O)C=CC3=O	u	u	15%	-2%
CCC1C(=O)NCCN1Cc1ccc2c(c1)CN(Cc1cccc(OC)c1OC)CCO2 (centres undefined)	x	x	x	1%
COc1cc2[nH]c(=S)nc(NCCc3ccc(C)cc3)c2cc1OC	u	-87*	3%	-3%
N#Cc1nc(COc2ccccc2F)oc1NCCCn1ccnc1	u	-75*	14%	7%
Oc1c(CN2CCCCC2)ccc2cccnc12	-80*	-93*	x	-6%
Cc1ccnc(Nc2nc(-c3c(C)nc4sccn34)cs2)c1	-68*	-78*	-32%	8%
CC(C)Cc1cc(C(=O)NCC2Cc3cc(F)cc(-c4ccccn4)c3O2)no1 (centres undefined)	x	x	x	-4%
Oc1c(Cl)cc(CN2CCCCC2)c2cccnc12	x	x	4%	x
SMILES	Six1-Eya2 inh	CtBP-E1A blk	Eya2 inh	GRP78 ERSR act
O=C(COc1ccccc1/C=C1\SC(=S)NC1=O)Nc1ccc(F)cc1	-30	-85*	5%	-1%
COc1ccc(C=NNc2nc3ccccc3s2)cc1	9	-5	x	-12%
Cc1c(N)c(C(C)(C)C)cc(C(C)(C)C)c1[N+](=O)[O-]	-18	1	-9%	-12%
Oc1ccc(N=Nc2ccccc2C(F)(F)F)c2cccnc12	-11	x	9%	-8%
COc1ccccc1-c1ccnc(-n2ncc(C(=O)NCc3cccc(C)n3)c2C)n1	x	x	x	-1%
CN1CCN(C(c2ccc(Br)cc2)c2cc(Cl)c3cccnc3c2O)CC1 (centres undefined)	u	-90*	-18%	-17%
COC(=O)COc1cc(OCC(=O)OC)c2c(C)c(Cl)c(=O)oc2c1	4	8	10%	13%
O=C(NCc1ccccc1)c1ncn(Cc2ccccc2)c1C(=O)NCc1ccccc1	-8	5	-1%	-6%
COc1ccc(CCNc2ncnc3c2[nH]c2cc(OC)c(OC)cc23)cc1OC	u	-29	-11%	-3%
CN1CCCCC1C(=O)N1CCC(Oc2cccc(CN3CCN(c4ccccn4)CC3)c2)CC1 (centres undefined)	x	x	x	-4%
CCOc1ccc(-c2noc(CCC(=O)NCCc3ccccc3)n2)cc1OC	7	-65*	-10%	0%
COc1cccc2c(SCC(=O)N/N=C/c3ccccc3)cc(C)nc12	-7	-2	-5%	-10%
Cc1noc(C)c1C(=O)N1CCC2(CCCN(C(c3ccccc3)c3ccccc3)C2)CC1	x	x	x	28µM*
CCC(=O)NCc1nc(-c2cccc(NC(=O)c3ccc(C)s3)c2)oc1C	x	x	x	-2%
Cc1ccc(S(=O)(=O)NNC(=O)C(=O)NNc2ccccn2)cc1	-88*	-93*	-9%	-4%
O=C(Cc1csc(N2CCOCC2)n1)N/N=C/c1ccc(O)c(O)c1O	-73*	u	-4%	0%
CN1CCN(C(c2ccc(F)cc2)c2ccc3cccnc3c2O)CC1 (centres undefined)	-6	x	x	-4%
O=[N+]([O-])c1ccc(NN=Cc2ccccc2O)nc1	-78*	-79*	x	4%
NS(=O)(=O)c1ccc(NC(=S)Nc2ccc(S(=O)(=O)N3CCCC3)cc2)cc1	8	-4	2%	-2%
COC(=O)[C@@H]1CCCN1C(=O)c1c(OC)cc(=O)n2c1CCN(Cc1ccc3c(c1)CCO3)CC2	x	x	x	-3%
CC(C)C(=O)NC(c1cccs1)c1cc([N+](=O)[O-])c2cccnc2c1O (centres undefined)	-97*	-91*	-1%	3%
COc1ccc(-c2cc(-c3ccccc3)nc(N)n2)c(O)c1	-77*	-25	x	-1%
CC(C)(C)n1ncc2c(=O)n(Cc3ccccc3CS(=O)(=O)c3ccccc3)cnc21	x	x	x	-2%
O=C1C(=Cc2ccco2)CCC1=Cc1ccco1	-83*	-1	x	0%
CCc1c(Cl)nc(N)nc1Nc1ccccc1C	-1	5	x	-2%
SMILES	Six1-Eya2 inh	CtBP-E1A blk	Eya2 inh	GRP78 ERSR act
COc1ccc(NC(=O)CSc2nn3c(=O)c(C)nnc3s2)cc1	-86*	-93*	7%	-6%
O=C(Cn1cc(C(F)(F)F)ccc1=O)N/N=C/c1ccccc1O	u	-91*	7%	-3%
C/C(=N\NC(=O)c1ccccc1OCc1ccc(F)cc1)c1ccccn1	u	x	-3%	20%
CCCCCCCCN1[C@@H](CC(=O)O)c2ccc(/C=C/C(=O)O)cc2S1(=O)=O	x	x	x	-4%
COC(=O)c1ccccc1-c1cc(C)cc2c1OC(CNC(=O)c1cc(C)n(C)n1)C2 (centres undefined)	x	x	x	-1%
Cc1[nH]c2ccccc2c1/C=N/Nc1ccccc1[N+](=O)[O-]	-69*	u	-7%	4%
O=C(NCC1CCC2(CCN(Cc3cccn3-c3ccc(Cl)cn3)CC2)O1)c1ccccc1 (centres undefined)	x	x	x	-6%
